Bioassay records as filed in PubChem BioAssay.
Sampled rows, rich in hits. Any-hit rate of the full collection: about 2.2%.
iPSC survival up = enhancers of single-cell hiPSC survival, primary screen, ATPlite luminescence. 100% = ROCK inhibitor wells, 0% = DMSO. survival enhancement, % at 20 µM. hit rate 0.044% among 360,000. AID 602274, 2012; in the data active = survival enhancement above about 18%;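 note: cells exposed to compounds for 16 hours before the ATP read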
KKLEB tox = cytotoxicity in KKLEB CF airway cells, primary screen, cytotoxicity control for CF NF-kB inhibitor project, cell-based, uHTS, fluorescence assay plates; hit rate 0.36% among 360,000; KKLEB CF airway cells viability, ATPlite luminescence, overnight; active compounds read low; cells stimulated with P. aeruginosa culture filtrate; activity change (cytotoxicity), % at 5 µM;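 active = corrected activity change at or below -50% at 5 µM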
PPC-1+TRAIL kill = compounds killing PPC-1 cancer cells with TRAIL present, primary screen, TRAIL potentiator project, ATPLite luminescence, uHTS | PPC-1 cells + TRAIL, ATPLite viability luminescence | cell killing (% activity), % at 4 µM or 5 µM | hit rate 0.41% among 220,000;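 active = cell killing above 50% in the first pass at 4 µM, then a duplicate retest at 5 µM averaging 50% or more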;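 note: plate controls were cells with TRAIL plus DMSO for no effect and medium-only wells lacking cells for full effect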
HIF-2a block = HIF-2a reporter inhibitors, primary screen, luminescence, 786-0 RCC cells; 786-0 RCC cells HIF-2a reporter, luciferase luminescence, overnight; hit rate 0.72% among 360,000; inhibition, % at 18.8 µM;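 active = inhibition of the luminescence signal of 40% or more relative to plate controls, in a single-dose primary screen at 18.75 µM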
CF NFkB inh = inhibitors of PAF-induced NF-kB signaling, primary screen, cell-based, GFP fluorescence, uHTS; KKLEB NF-kB-GFP reporter, GFP fluorescence overnight; inhibition, % at 5 µM; hit rate 0.86% among 360,000;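 active = at least 50% inhibition at 5 µM, scaled per plate between neutral and stimulator controls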;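 note: PAF is a Pseudomonas aeruginosa culture filtrate used as stimulus; plate controls were PAF-stimulated DMSO wells for no effect and unstimulated DMSO wells for full effect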
C8 TRAIL sens = viability loss with TRAIL in NB7+C8 cells, primary screen, TRAIL sensitizer project, cell-based, ATPlite luminescence; hit rate 1% among 360,000; inhibition (viability loss, TRAIL sensitization), % at 10 µM; AID 624354, 2012;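 active = compounds causing at least 50% loss of cell viability in the single-dose screen, relative to plate controls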
PPC1 cytotox = cytotoxicity in PPC-1 cells, confirmation, cytotoxicity control for TRAIL apoptosis potentiator project, cell-based, ATP content luminescence; AID 1447, 2008; cytotoxicity, % at 5 µM; PPC-1 viability, ATPlite luminescence, overnight; hit rate 50% among 1,200; shares compounds with PPC-1+TRAIL kill;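 active = reconfirmed compounds whose average cytotoxicity reaches 50% or more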;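 note: 0% = DMSO-treated cells and 100% = wells holding medium but no cells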
CF NFkB inh conf = inhibitors of PAF-induced NF-kB signaling, retest, confirmation, cell-based, GFP fluorescence, single concentration; shares compounds with CF NFkB inh; KKLEB CF airway cells, overnight; inhibition, % at 5 µM; hit rate 64% among 1,300; in the data active = inhibition above about 40%;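 note: stimulus PAF is a Pseudomonas aeruginosa filtrate and not platelet activating factor; plate controls were DMSO wells with stimulus for no effect and unstimulated DMSO wells for full effect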
Mdm2-MdmX confirm = retested Mdm2-MdmX interaction blockers, confirmation, cell-based, luminescence, single concentration, set 2; shares compounds with HIF-2a block; SaOS-2 split-luciferase Mdm2/MdmX complementation; inhibition, % at 8 µM; hit rate 99% among 740; AID 504601, 2011;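 active = mean inhibition of the luminescence signal across two replicates at or above 26 percent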
Target sequence (O15151 whole entry, looked up): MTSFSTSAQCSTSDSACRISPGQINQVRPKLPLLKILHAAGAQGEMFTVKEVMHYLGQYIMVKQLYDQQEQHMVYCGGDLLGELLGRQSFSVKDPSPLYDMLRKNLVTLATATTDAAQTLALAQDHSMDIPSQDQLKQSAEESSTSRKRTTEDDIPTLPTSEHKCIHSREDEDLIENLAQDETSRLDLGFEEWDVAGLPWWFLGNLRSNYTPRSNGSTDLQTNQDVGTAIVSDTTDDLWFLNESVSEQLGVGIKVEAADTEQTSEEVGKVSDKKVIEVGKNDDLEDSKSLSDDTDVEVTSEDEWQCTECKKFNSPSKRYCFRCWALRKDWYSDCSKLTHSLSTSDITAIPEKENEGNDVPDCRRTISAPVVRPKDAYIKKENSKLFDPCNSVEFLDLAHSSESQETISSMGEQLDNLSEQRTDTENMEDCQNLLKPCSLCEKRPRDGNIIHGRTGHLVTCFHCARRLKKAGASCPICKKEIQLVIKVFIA
Target sequence (Q00987 whole entry, looked up): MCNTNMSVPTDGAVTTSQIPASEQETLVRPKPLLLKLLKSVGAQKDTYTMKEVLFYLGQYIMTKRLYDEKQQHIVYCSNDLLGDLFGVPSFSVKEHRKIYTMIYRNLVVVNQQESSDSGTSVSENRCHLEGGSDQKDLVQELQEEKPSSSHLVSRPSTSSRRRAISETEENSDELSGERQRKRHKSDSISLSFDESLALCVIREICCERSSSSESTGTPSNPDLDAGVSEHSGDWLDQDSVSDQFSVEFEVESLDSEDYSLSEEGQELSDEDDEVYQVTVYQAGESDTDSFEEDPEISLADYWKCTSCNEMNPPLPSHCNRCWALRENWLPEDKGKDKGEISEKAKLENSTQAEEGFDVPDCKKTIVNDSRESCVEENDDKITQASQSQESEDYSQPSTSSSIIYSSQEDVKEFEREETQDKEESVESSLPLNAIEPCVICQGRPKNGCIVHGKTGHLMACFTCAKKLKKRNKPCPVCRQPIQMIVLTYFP
HIF-2a conf = HIF-2a reporter inhibitor retest, confirmation, luminescence, 786-0 RCC cells. shares compounds with HIF-2a block. HIF-2a luciferase reporter luminescence, overnight. inhibition, % at 18.8 µM. hit rate 56% among 1,800;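 active = mean inhibition across four replicates of at least 40 percent at the single tested concentration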
HIF-1a cs = HIF-1a luciferase reporter signal reduction – MiaPaCa-2 cells, single concentration, counter-screen for HIF-2a inhibitor project, confirmation; inhibition, % at 18.8 µM; hit rate 72% among 1,800; MiaPaCa-2 HIF-1a luciferase reporter, desferoxamine, overnight; shares compounds with HIF-2a block;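 active = mean inhibition of the reporter signal across four replicates at the single tested dose of 50% or more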
* = called active by the depositor; nt = no result given.

SMILES	iPSC survival up	KKLEB tox	PPC-1+TRAIL kill	HIF-2a block	CF NFkB inh	C8 TRAIL sens	PPC1 cytotox	others
CC1CCc2c(sc(/N=C/c3ccco3)c2C(N)=O)C1 (configuration not stated)	-1	-16	49	-274	-1	63*	49
CCOc1ccc(Nc2nc(N)nc(CCl)n2)cc1	-1	-68*	95*	-125	80*	92*	93*	Mdm2-MdmX confirm=103*
CN1CCN(c2ccc(-c3ccc4ccccc4n3)cc2)CC1	-1	-59*	82*	87*	10	90*	77*	HIF-2a conf=97*;HIF-1a cs=87*
Cc1ccc(C(=O)CN2C(=O)c3ccccc3S2(=O)=O)cc1	0	3	45	87*	-8	29	46	HIF-2a conf=87*;HIF-1a cs=82*
CC1CCCN(c2ccc3nc4ccccc4c(=O)n3n2)C1 (configuration not stated)	-1	-19	83*	-64	-10	78*	83*
O=C(CN1C(=O)C2CCCCC2C1=O)Nc1nccs1 (configuration not stated)	0	2	4	15	-1	-3	nt
O=C1CC(N2CCN(c3ccc(F)cc3)CC2)C(=O)N1Cc1ccc(N2CCCC2=O)cc1 (configuration not stated)	0	7	14	13	-5	-1	20
COc1ccc(C2N(C(=O)c3ccccc3)CCN2C(=O)c2ccccc2)cc1	1	2	7	9	14	6	16
CCOc1ccc(C2=Nn3c(nnc3-c3ccccn3)SC2)cc1	3	-2	11	17	-9	-10	nt
O=C(Nc1ccc(F)cc1)C1(S(=O)(=O)c2ccc(Cl)cc2)CC1	3	7	nt	13	0	-9	nt
FC(F)(F)c1nc2ccccc2n2c(-c3ccc(Cl)cc3Cl)nnc12	0	-4	5	22	16	12	nt
CC(C)C1Cc2[nH]c(=S)[nH]c(=O)c2C(c2ccc(Cl)cc2)O1 (configuration not stated)	0	-1	nt	8	12	-3	nt
Cc1ccc(NC(=O)c2csc(-c3ccccc3)c2C)cc1	-2	-54*	80*	18	7	81*	82*
NC(=O)c1ccccc1NC(=O)C(c1ccccc1)c1ccccc1	0	7	nt	6	19	18	nt
Cc1cc(C)n(C(=O)c2cc([N+](=O)[O-])cc([N+](=O)[O-])c2)n1	0	-12	nt	7	-11	2	nt
CS(=O)(=O)c1ccc(Cl)c(NC(=O)c2cccc(-n3cnnn3)c2)c1	0	5	nt	51*	1	12	nt	HIF-2a conf=8;HIF-1a cs=23
O=C(NCc1cc(C(F)(F)F)ccc1Cl)c1cccc2c1C(=O)c1ccc(N3CCCCC3)cc1S2(=O)=O	-3	-7	nt	-2	-5	9	nt
CCSc1nc(-c2ccc(OC)cc2)cc(-c2ccccc2)c1C#N	2	-5	6	1	21	0	nt
Cc1ccc(OCc2nnc(SCC(=O)NCc3ccccc3)n2C)cc1	0	9	11	24	-8	1	11
Cc1ccc(/C=N/Nc2nnc(Cl)c3ccccc23)cc1	-4	-48	78*	-197	-33	86*	78*
CCOc1ccc(CCNC(=O)Nc2cccc(OC)c2)cc1OCC	0	2	nt	21	0	-2	nt
Cc1cc(C(=O)COC(=O)c2ccccc2Br)c(C)n1CC1CCCO1 (configuration not stated)	0	-32	80*	55*	15	77*	76*	HIF-2a conf=68*;HIF-1a cs=90*
COc1cc(/C=C(\C#N)c2ccccn2)cc(OC)c1O	0	1	-4	-11	-22	8	nt
Cc1nc2cc(NC(=O)Nc3cccc4ccccc34)ccc2n1C	-4	-1	34	-192	-16	48	35
Cc1cccc(Nc2nc3c(s2)CCCC3)c1	-1	18	-11	-280	-7	4	nt
SMILES	iPSC survival up	KKLEB tox	PPC-1+TRAIL kill	HIF-2a block	CF NFkB inh	C8 TRAIL sens	PPC1 cytotox	others
Cc1ccc(Nc2nnc(SC(C)C(=O)NCC3CCCO3)s2)cc1 (configuration not stated)	0	-5	nt	3	7	-18	nt
COc1ccccc1NC(=O)c1ccc(S(=O)(=O)N2CCCC(C)C2)cc1 (configuration not stated)	-1	0	nt	10	2	-17	nt
C#CC(=O)N(c1ccc(OC)c(OC)c1)C(C(=O)NC1CCCC1)c1cccs1 (configuration not stated)	-3	-100*	98*	87*	101*	90*	98*	Mdm2-MdmX confirm=102*;HIF-2a conf=100*;HIF-1a cs=105*
COc1cccc(-c2noc(-c3ccc4c(c3)OCO4)n2)c1	0	-30	60*	-144	-1	66*	62*
Cc1ccc(C(=O)n2c(N)nc3ccccc32)cc1	-5	-49	92*	42*	-4	95*	93*	HIF-2a conf=69*;HIF-1a cs=87*
Cc1cc(Cl)n2nc(C)c(-c3ccc(Cl)cc3)c2n1	21*	-30	54*	66*	33	41	34	HIF-2a conf=9;HIF-1a cs=100*
Cc1ccc(-n2nnnc2Sc2ccc(S(=O)(=O)NCCN(C)C)cc2[N+](=O)[O-])cc1	-1	-31	20	77*	91*	18	nt	CF NFkB inh conf=51*;HIF-2a conf=18;HIF-1a cs=106*
Cc1cc(=O)[nH]c(N=N/C(=N/Nc2ccccc2C)c2ccccc2)n1	7	2	42	-28	0	2	36	Mdm2-MdmX confirm=84*
COc1ccc(-n2c(C(C)n3nc(C)c([N+](=O)[O-])c3C)n[nH]c2=S)cc1 (configuration not stated)	-1	12	9	15	-13	-4	nt
